This note sets out measurements from PubChem BioAssay AID1984 (Sanford-Burnham Center for Chemical Genomics, 2009).

Hit rate of the full screen: of about 290,000 compounds, about 35 (0.01%) were called active. The list comes from a sample in which actives are over-represented; it also holds similar structures and randomly drawn compounds. Unmarked numbers belong to inactive results.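 How the source made its calls: active means EGFP signal decrease of at least 30% at 10 µM or well 3 SD below plate mean, unless failing retest; inactive means the rest, including hits failing retest or dose response.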

This assay deals with p/CIP-EGFP fusion (nuclear receptor coactivator 3, mouse) (UniProt Q05BA5). The assay can be described thus: compounds lowering mouse p/CIP (NCOA3) protein levels – fluorescence, F442A cells, EGFP fusion, primary screen (AID 1984). Particulars: 16 h, at 10 µM, stronger effect = higher value.
Sequence of p/CIP-EGFP fusion (nuclear receptor coactivator 3, mouse) (Q05BA5 1-1403): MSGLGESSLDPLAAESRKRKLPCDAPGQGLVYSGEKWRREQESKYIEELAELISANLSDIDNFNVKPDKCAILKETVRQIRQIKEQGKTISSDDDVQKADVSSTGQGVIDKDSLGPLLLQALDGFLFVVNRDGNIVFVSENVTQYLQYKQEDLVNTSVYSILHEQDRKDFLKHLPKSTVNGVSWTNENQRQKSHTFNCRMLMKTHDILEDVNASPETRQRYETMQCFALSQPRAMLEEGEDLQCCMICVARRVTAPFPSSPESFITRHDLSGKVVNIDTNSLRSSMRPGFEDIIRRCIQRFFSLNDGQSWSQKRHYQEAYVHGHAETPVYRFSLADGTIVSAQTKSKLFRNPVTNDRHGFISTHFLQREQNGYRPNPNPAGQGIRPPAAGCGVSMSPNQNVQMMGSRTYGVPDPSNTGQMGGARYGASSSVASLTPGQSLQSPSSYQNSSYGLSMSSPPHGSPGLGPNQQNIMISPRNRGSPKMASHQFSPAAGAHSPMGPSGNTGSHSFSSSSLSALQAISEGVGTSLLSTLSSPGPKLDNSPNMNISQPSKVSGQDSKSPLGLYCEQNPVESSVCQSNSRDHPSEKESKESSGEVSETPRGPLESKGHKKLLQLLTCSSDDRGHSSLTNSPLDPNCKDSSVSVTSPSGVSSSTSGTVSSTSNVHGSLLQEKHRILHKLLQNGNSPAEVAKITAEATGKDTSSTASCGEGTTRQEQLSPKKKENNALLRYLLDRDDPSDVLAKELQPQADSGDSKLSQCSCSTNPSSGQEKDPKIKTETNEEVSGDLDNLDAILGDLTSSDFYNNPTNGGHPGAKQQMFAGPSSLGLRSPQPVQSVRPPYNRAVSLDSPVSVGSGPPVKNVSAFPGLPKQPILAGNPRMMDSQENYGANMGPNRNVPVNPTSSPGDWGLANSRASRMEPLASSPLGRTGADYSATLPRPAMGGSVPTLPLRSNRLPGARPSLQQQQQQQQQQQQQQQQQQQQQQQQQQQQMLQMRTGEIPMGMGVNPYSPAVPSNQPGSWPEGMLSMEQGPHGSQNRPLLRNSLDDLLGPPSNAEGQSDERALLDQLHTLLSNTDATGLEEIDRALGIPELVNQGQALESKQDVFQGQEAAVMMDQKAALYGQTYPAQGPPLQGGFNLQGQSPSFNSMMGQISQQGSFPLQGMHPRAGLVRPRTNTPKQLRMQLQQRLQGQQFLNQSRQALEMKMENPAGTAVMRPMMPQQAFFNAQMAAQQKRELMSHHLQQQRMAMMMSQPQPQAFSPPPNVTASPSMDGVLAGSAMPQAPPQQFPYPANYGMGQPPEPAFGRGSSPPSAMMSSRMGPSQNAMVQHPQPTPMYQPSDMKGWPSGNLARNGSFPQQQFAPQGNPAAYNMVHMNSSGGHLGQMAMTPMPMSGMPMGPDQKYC
`Cc1ccc(OCC(=O)Nc2ccccc2C(=O)NC2CC2)cc1C`: the decrease of EGFP signal was 1.1%.

Consider `CC(C(=O)c1ccc(-c2ccccc2)cc1)[n+]1cccc(Br)c1` (stereo not given), for which the decrease of EGFP signal was -9.6%.

With `CCOc1ccccc1N1CCN(C(=O)c2ccc3[nH]c(C)c(C)c3c2)CC1`, the decrease of EGFP signal was 6.3%.

`CC1CN(S(=O)(=O)c2cccc(C(F)(F)F)c2)CN1C(=O)N1CCOCC1` (stereo not given): the decrease of EGFP signal is -19%.

With `Cc1cccc(NC(=O)c2ccc([N+](=O)[O-])o2)c1`, the decrease of EGFP signal was 1.2%.

Turning to `CC(=O)N1CCOc2ccc(S(=O)(=O)N3CCC(C(=O)Nc4ccccc4F)CC3)cc21`, the decrease of EGFP signal is 11.8%.

For the molecule `CC(C)CCOc1ccc(C(=O)C[N+]2(C)CCOCC2)cc1`, the decrease of EGFP signal is -10%.

For the molecule `CCCN(CCC)S(=O)(=O)c1ccc(C(=O)N2CC3CCC(CC3)C2)cc1`, the decrease of EGFP signal is -5.7%.

For the molecule `Cn1nccc1C(=O)NC1CCCc2c1cnn2-c1ccc(F)cc1F` (stereo not given), the decrease of EGFP signal is -26.2%.

In the case of `CCSc1nc(O)c(C(c2cccc(OC)c2)c2c(O)nc(SCC)[nH]c2=O)c(=O)[nH]1`, the decrease of EGFP signal was -4%.

Regarding `Cc1ccc(N(Cc2cc(=O)[nH]c3ccccc23)C(=O)CCl)cc1`, the decrease of EGFP signal is -8.8%.

As for `O=C(NCc1cccc(C(F)(F)F)c1)c1cccc(S(=O)(=O)N2CCN(Cc3ccccc3)CC2)c1`, the decrease of EGFP signal is -8.5%.

On to `CC(=O)[C@@]12O[C@@H]1C[C@H]1[C@@H]3CC[C@H]4C[C@@H](O)CC[C@]4(C)[C@H]3CC[C@@]12C`, for which the decrease of EGFP signal was -26.4%.

For the molecule `Cc1ccc(NC(=O)CSc2nnc(CNC(=O)c3ccccc3F)o2)cc1Cl`, the decrease of EGFP signal is -13%.

As for `CN(Cc1ccccc1Cl)C(=O)C1CCC(=O)N(CCc2cccc(F)c2)C1` (stereo not given), the decrease of EGFP signal is -8.9%.

For `C/C(=N\NC(=O)c1ccc2ccccc2c1)c1cccnc1`, the decrease of EGFP signal is -18.3%.

`CCOc1ccc(S(=O)(=O)N2CCC(c3ccccc3)CC2)cc1C(=O)O`: the decrease of EGFP signal was 2.8%.

`Cc1ccc(-c2nc(CSCC(=O)NC3CCN(Cc4ccccc4)CC3)c(C)o2)cc1`: the decrease of EGFP signal is -10%.

On to `O=C(OCC(=O)N1CCN(C(=O)c2ccco2)CC1)c1cccc(O)c1`, for which the decrease of EGFP signal is 2.2%.

For the molecule `CC1C(=O)N(Cc2ccccc2)c2ccccc2N1C(=O)c1ccccc1` (stereo not given), the decrease of EGFP signal is -15.4%.
